Compounds with a hit are over-represented: about 2% of the library has one in this group of screens.
eIF4E-4G inh: eIF4E–eIF4G protein interaction inhibitors, primary screen, biochemical, uHTS, TR-FRET, eIF4GI fragment. 220,000 tested, 0.37% active. TR-FRET eIF4E-eIF4GI(517-606) binding, 2 h. inhibition, % at 21.7 µM;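 active means inhibition above about 30%, limit read from the data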
Target sequence (P63073 whole entry, looked up, the tested form may be a part): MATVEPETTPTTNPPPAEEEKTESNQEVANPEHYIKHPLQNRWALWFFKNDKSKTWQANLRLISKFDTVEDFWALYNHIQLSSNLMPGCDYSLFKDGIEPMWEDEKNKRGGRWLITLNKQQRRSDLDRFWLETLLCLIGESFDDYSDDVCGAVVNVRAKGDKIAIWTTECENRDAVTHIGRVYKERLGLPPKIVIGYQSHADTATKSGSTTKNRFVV
Target sequence (Q04637 whole entry, looked up, the tested form may be a part): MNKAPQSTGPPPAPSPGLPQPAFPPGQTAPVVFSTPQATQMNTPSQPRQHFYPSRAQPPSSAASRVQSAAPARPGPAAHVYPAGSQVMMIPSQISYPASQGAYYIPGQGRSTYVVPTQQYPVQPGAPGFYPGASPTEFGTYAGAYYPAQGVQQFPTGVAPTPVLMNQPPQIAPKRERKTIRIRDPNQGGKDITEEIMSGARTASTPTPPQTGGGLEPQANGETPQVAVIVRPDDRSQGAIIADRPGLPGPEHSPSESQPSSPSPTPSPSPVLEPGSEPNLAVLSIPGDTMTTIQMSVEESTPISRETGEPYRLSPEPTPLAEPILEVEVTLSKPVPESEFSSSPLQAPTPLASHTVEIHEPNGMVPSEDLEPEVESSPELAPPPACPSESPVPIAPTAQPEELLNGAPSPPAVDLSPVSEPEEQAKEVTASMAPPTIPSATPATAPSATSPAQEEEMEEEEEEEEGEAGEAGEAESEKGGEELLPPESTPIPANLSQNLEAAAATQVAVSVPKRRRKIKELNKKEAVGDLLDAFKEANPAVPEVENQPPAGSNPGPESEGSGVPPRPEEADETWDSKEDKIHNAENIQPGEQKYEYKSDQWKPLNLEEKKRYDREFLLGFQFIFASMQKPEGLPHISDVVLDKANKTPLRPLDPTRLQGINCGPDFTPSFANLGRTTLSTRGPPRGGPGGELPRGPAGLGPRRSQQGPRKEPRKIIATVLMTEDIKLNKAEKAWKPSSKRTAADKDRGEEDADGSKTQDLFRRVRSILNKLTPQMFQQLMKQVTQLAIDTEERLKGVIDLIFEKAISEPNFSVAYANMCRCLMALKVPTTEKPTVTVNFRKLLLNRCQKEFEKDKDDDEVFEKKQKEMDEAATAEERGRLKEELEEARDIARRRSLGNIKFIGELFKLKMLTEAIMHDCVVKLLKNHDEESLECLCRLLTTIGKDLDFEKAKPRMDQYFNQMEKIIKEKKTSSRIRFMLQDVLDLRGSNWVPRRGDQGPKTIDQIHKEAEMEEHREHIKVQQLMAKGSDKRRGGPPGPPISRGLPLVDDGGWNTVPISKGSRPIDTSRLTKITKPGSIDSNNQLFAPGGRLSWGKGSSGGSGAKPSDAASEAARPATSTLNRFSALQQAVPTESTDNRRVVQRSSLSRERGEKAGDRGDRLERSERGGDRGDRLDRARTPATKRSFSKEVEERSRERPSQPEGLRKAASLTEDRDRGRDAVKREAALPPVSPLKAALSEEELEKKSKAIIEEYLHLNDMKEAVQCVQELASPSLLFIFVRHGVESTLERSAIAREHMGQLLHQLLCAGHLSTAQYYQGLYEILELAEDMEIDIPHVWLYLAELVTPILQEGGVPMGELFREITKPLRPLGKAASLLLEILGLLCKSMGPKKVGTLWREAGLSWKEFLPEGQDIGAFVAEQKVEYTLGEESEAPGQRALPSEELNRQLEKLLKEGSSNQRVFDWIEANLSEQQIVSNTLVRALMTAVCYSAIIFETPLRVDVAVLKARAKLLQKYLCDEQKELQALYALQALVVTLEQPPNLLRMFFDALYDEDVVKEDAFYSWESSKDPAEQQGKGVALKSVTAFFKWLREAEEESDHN
INS promoter inh: inhibitors of insulin promoter-driven GFP, primary screen, imaging, TRM-6 cells (human fetal islet line), eGFP reporter, cell count; reporter expression induced with tamoxifen; inhibition, % at 2 µM; 130,000 tested, 0.9% active; AID 1273, 2008;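 active means inhibition above the mean plus 3 SD, with well images judged a real hit on visual review, cut at about 60% in these data, passing the limit was not always enough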
Ins promoter up: insulin promoter activators in MIN6 cells, imaging, high-content screening, mouse beta cells | MIN6 insulin promoter-GFP reporter; stronger effect = higher value | z-score at 5 µM | 190,000 tested, 0.3% active | AID 1625, 2009;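 active means z-score above 3 at 5 µM with at least 500 cells counted in the well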
Autophagy mod: autophagy modulators in MEF cells, primary screen, imaging, high-content, MEF GFP-LC3; MEF GFP-LC3 puncta imaging; test concentration mostly 10 µM; calls only at 10 µM (by protocol); 190,000 tested, 0.98% active; AID 463193, 2010;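 active means percentage of spot-positive cells more than 3 SD above its plate mean, without a fluorescence outlier flag or 80% toxicity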
PERK inh: block of dimerizer-induced PERK translation repression, primary screen, PERK inhibitor project, CHO PERK-DD cells, SEAP luminescence, HTS; Eukaryotic translation initiation factor 2-alpha kinase 3 (Homo sapiens), Q9NZJ5; CHO PERK-DD fusion, SEAP luminescence translation reporter; inhibition, % at 5.6 µM; 220,000 tested, 0.17% active;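 active means inhibition above the mean inhibition of all tested compounds plus 3 SD, set separately per screening campaign, cut at about 2.9% in these data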;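 further: PERK kinase domain activated by AP20187 dimerizer at 100 nM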
Of the large screens only hits and unclear results are named; the others gave an inactive call; [ ] = dose if it differs, or a comment.

N#C/C(=C\c1ccc(OC(=O)c2ccc(Br)s2)cc1)c1nc2ccccc2[nH]1	eIF4E-4G inh 34 (no result: Ins promoter up)
CC(=O)NC1C(=O)SC1(C)C (centres undefined)	INS promoter inh 88
CCOC(=O)c1sc(=NC(=O)COc2ccc(Cl)cc2)n(C)c1C	Autophagy mod active (no result: INS promoter inh)
c1ccc(CCc2nn3c(Cc4ccccc4)nnc3s2)cc1	none
Cc1cc(C(=O)NCC2COc3ccccc3O2)c2ccccc2n1 (centres undefined)	INS promoter inh 83 (no result: Ins promoter up)
COc1ccc(Nc2nc3cc(C)ccc3cc2C#N)c(OC)c1	Autophagy mod active
COc1ccc(NC(=O)c2ccc(S(=O)(=O)N3CCOCC3)o2)cc1	none (no result: INS promoter inh, Autophagy mod)
CSCCOC(=O)C1=C(C)Nc2ccc(C)cc2S1	Autophagy mod active (no result: Ins promoter up)
O=C(CNC(=O)c1cccs1)N/N=C/c1ccc(O)cc1O	none (no result: Ins promoter up)
COc1cc(/C=N/NC(N)=S)ccc1OCC(=O)Nc1ccc(C)cc1	none
COc1ccc2cc3[n+](cc2c1OC)CCc1cc2c(cc1-3)OCO2	INS promoter inh 67, Ins promoter up inconclusive
CC1CCN(C(=O)COC(=O)[C@H](C)NS(=O)(=O)/C=C/c2ccccc2)CC1	none (no result: Ins promoter up)
Cc1cc(NC(=O)CCCn2nc([N+](=O)[O-])cc2C)no1	none (no result: INS promoter inh)
CCOc1nc(-c2ccc(Cl)cc2)nc2ccccc12	none
COc1cc(/C=N/NC(N)=O)ccc1OCC(=O)Nc1cc(C)c(C)cc1Br	Autophagy mod active (no result: INS promoter inh)
O=C(N1CCOCC1)N1CCN(C(=O)N2CCOCC2)CC1	none (no result: eIF4E-4G inh, Ins promoter up)
O=C1NC(=O)/C(=C\c2ccsc2)N1	INS promoter inh 72.2
CN1C(=S)SC(C)(C)C1NO (centres undefined)	none
CCOc1ccc2ccccc2c1C(=O)N1CCN(c2ccccc2)CC1	Autophagy mod active
CCC1CCCCN1S(=O)(=O)c1ccc(NC(=O)CSc2ncccc2C(=O)O)cc1 (centres undefined)	Autophagy mod active (no result: INS promoter inh)
COc1ccc2c3c([nH]c2c1)C1CC2C(CC(O)C(OC)C2CO)CN1CC3 (centres undefined)	PERK inh 4.1 (no result: INS promoter inh, Autophagy mod)
COC(=O)Cc1c(C)[nH]n(-c2cc(Cl)cc(Cl)c2)c1=O	none (no result: INS promoter inh)
COc1cccc(NC(=O)Cn2c(-c3cncs3)nc3ccccc32)c1	Ins promoter up 5.3
CN(C)S(=O)(=O)c1ccc(-c2csc(N/N=C/c3ccc(O)cc3)n2)cc1	Ins promoter up inconclusive (no result: INS promoter inh, Autophagy mod)
CCOC(=O)Nc1ccc(Cc2ccncc2)cc1	none (no result: INS promoter inh)
CSc1nsc(SCC(=O)Nc2ccc3c(c2)OCCO3)n1	PERK inh 3.1 (no result: INS promoter inh)
S=c1[nH]nc(COc2cccc3ccccc23)n1Cc1ccccc1	none (no result: INS promoter inh, Autophagy mod)
N#C/C(=C\c1ccc(OCC(N)=O)cc1)S(=O)(=O)c1ccccc1	none (no result: INS promoter inh)
O=c1cnn([C@@H]2O[C@H](CO)[C@@H](O)[C@H]2O)c(=O)[nH]1	eIF4E-4G inh 94.0 (no result: Ins promoter up)
CNC(=O)C(=O)N/N=C/c1ccc(Br)cc1	INS promoter inh 70.6
COc1cc(Cl)ccc1NC(=O)COc1ccccc1C(=O)N1CCN(c2ccc(O)cc2)CC1	INS promoter inh 78.6 (no result: Ins promoter up)
COC(=O)c1ccc(CSc2n[nH]c(=S)s2)o1	eIF4E-4G inh 33.0 (no result: INS promoter inh)
O=C(NCCc1c[nH]c2ccccc12)C(=O)Nc1ccccc1	none (no result: INS promoter inh)
O=S(=O)(NCc1ccc(Cl)cc1)c1cnc[nH]1	Autophagy mod active
O=C(CN1CCOCC1)Nc1ccc(Br)cn1	none (no result: Ins promoter up)
O=C(NCCc1ccc2c(c1)OCCO2)c1ccc(F)cc1	none (no result: INS promoter inh)
O=C(CC1C(=O)NCCN1Cc1c(F)cccc1Cl)NCc1ccccc1 (centres undefined)	none
CCC(=O)Nc1ccc(C(=O)n2nc(C)cc2C)cc1	none (no result: INS promoter inh)
O=C(NC1=NCCS1)c1sc2cc(F)ccc2c1Cl	none (no result: INS promoter inh)
O=C(/C=C/c1ccco1)Nc1scc(-c2ccccc2)c1C(=O)O	none (no result: INS promoter inh, Autophagy mod)
N#Cc1ccc(N=c2ssnc2Cl)cc1	none (no result: Ins promoter up)
CCC1CCCCN1C(=O)CSc1nnc(-c2ccco2)o1 (centres undefined)	INS promoter inh 86
O=c1c2c(nc3cc(-c4ccc(Cl)cc4)[nH]n13)CCS2	none (no result: INS promoter inh)
COc1ccc(COC(=O)C2=C(C)NC(=O)NC2c2ccc(O)c(OC)c2)cc1 (centres undefined)	none (no result: INS promoter inh)
c1ccc(Cn2nnc3c(N4CCc5ccccc5C4)ncnc32)cc1	INS promoter inh 81.8
COc1ccc(NC(=O)c2sc(Cl)nc2-c2ccccc2)cc1	none
NC(=O)CSc1nnc(-c2cccnc2)n1Cc1ccccc1	none
O=C(NCc1ccncc1)C1CCCCC1	none
Cc1nsc(N)c1C(=O)O	PERK inh 3.4 (no result: INS promoter inh, Autophagy mod)
CCN(CC)Cc1c(O)ccc2occ(C(=O)c3ccc(OC)cc3)c12	none
CC(=O)C1=C(C)NC(SCC(=O)c2ccccc2)=C(C#N)C1CC(C)C (centres undefined)	none (no result: INS promoter inh)
COC(=O)c1ccc(Cn2cc(C(F)(F)F)cc([N+](=O)[O-])c2=O)cc1	none (no result: INS promoter inh)
CN(C)CCOCCOc1ccccc1-c1ccccc1	Ins promoter up 5
COc1ccccc1OCC(=O)Nc1ccc(O)cc1C(=O)O	none
COc1ccc(Cl)cc1NC(=O)c1ccoc1C	none
COc1cc(/C=N\NC(=O)CN2CCOCC2)ccc1OCC(=O)Nc1ccc(C)c(C)c1	none (no result: Ins promoter up)
CC(=O)NC1C(=O)Nc2c(C)cc(C)cc21 (centres undefined)	none
CN(C)CCN=Cc1c(O)n(Cc2ccc3c(c2)OCO3)c(=O)c2ccccc12	none
Cc1nn2c3ccccc3nc2n(Cc2ccccc2)c1=O	PERK inh 3.1 (no result: eIF4E-4G inh, Ins promoter up)
O=C(O)CC12CSc3[nH]c(=O)sc3C1c1ccccc1OC2=O (centres undefined)	Ins promoter up 3.25 (no result: INS promoter inh)
Cc1ccc(/C=C/C(O)=C2/C(=O)N(C)C3(C)CC2c2ccccc2O3)cc1 (centres undefined)	eIF4E-4G inh 97 (no result: INS promoter inh)
CN1CCOCCOCCN(C)C(=O)N2CCOCCOCCN(CCOCC2)C1=O	PERK inh 3.6 (no result: eIF4E-4G inh)
CCOc1cc(C)c(C(C)C)cc1S(=O)(=O)n1ccc(C)n1	INS promoter inh 82
COc1ccc(CN2C(=O)c3cccnc3C2Nc2cc(Cl)ccc2OC)cc1 (centres undefined)	eIF4E-4G inh 98.8
O=C(CN1CCN(c2ccccc2)CC1)Nc1ccc(Oc2ccccc2)cc1	none (no result: Ins promoter up)
O=C(O)C1C2C=CC(C2)C1C(=O)NCCCN1CCOCC1 (centres undefined)	PERK inh 3.0 (no result: INS promoter inh)
O=C(CSc1nnc(-c2cccnc2)n1CCc1ccccc1)N1CCCCC1	Autophagy mod active

Screens as filed in PubChem BioAssay.
